# Data as given in PubChem BioAssay (NCI).
# About 83,000 compounds went through this panel and 20% of them were active in at least one assay; those are over-represented in the sample as a whole.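 For each line, cells grew in 96-well plates with the test compound present at a single concentration for 48 hours.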 A number with no mark means an inactive call. Calls of active or inactive are those of the source. Rule for the calls: active = growth percent below 10; inactive = the rest.
# Test system: MDA-MB-468 breast
# Assay: NCI-60 one-dose screen, 48 h (100 = growth as untreated, 0 = no growth, -100 = all killed)
# Conditions: 10 µM unless noted
row,SMILES,growth
1,CCOC(=O)Oc1c(OC)cc(C(=O)c2ccc(OC)c(O)c2OC)cc1OC,19.8%
2,CCn1c(Sc2nnc(NC(=O)CCN3CCCC3)s2)nc2c1c(=O)n(C)c(=O)n2C,101%
3,O=C1c2cc3c(cc2-c2c1c1cc(F)c(F)cc1c(=O)n2CCCn1ccnc1)OCO3,-53.6% (active)
4,O=c1[nH]nc(-c2ccccc2)c2sc(NC(=S)Nc3ccc(Cl)cc3)nc12,95.6%
5,C#CC#CC#CC#CC#CC#CC#CC#CC[C@@H]1OC[C@@H](COC(=O)O[C@@H](C(=O)O[C@H]2C[C@@]3(O)[C@@H](OC(=O)c4ccccc4)[C@@H]4[C@]5(OC(C)=O)CO[C@@H]5C[C@H](O)[C@@]4(C)C(=O)[C@H](OC(C)=O)C(=C2C)C3(C)C)[C@@H](NC(=O)c2ccccc2)c2ccccc2)O1,-4.7% (active)
6,CC[C@H]1CN2CCc3cc(OC)c(OC)cc3C2C[C@@H]1CC1NCCc2cc(OC)c(OC)cc21 (some centres undefined),-59.5% (active)
7,Cc1cc2cn3c4ccc(O)cc4[nH]c(=O)c3c2cc1C,-28.2% (active)
8,CC1=CC(c2ccco2)=C2C(N)=NNC2N1 (centres undefined),104%
9,CC(=O)NNC(=S)/N=C\C(C(=O)c1ccccc1)=C(/O)c1ccccc1,114%
10,O=C1/C(=C/c2cccc(Cl)c2)CCc2ccccc21,93.5%
11,Cc1ccc2sc3c(c2c1)OC(N)=C(C#N)C3c1cccc(F)c1 (centres undefined),-14.1% (active)
12,NNc1ccc(S(N)(=O)=O)cc1,100%
13,COC(=O)CC/C(C)=N\Nc1ccc([N+](=O)[O-])cc1,71.1%
14,COc1ccc(CN2c3ccccc3Oc3ccccc32)cc1O,6.51% (active)
15,CCN(CC)CCCC(C)N/C(=C1\C(=O)NC(=O)\C1=C(/NC(C)CCCN(CC)CC)c1cccc(OC)c1)c1cccc(OC)c1 (centres undefined),-42.6% (active)
16,COc1cc([N+](=O)[O-])c2ncccc2c1O,95.1%
17,OCc1cc(CN2CCCCC2)c(O)c2ncccc12,76.7%
18,N#Cc1c(N)nc(NCCO)nc1-c1ccc(F)cc1,102%
19,Cc1ccc(-n2c3c(c(-c4ccccc4)c2-c2ccccc2)C2=NCCN2C=N3)cc1,81.8%
20,CCn1cnc(C[C@H](NC(=O)[C@H](CCCCNC(=O)Nc2cc(C(F)(F)F)cc(C(F)(F)F)c2)NC(=O)Nc2cc(C(F)(F)F)cc(C(F)(F)F)c2)C(=O)OC)c1,-21% [100 µM] (active)
21,CCC1CCc2nc3sc(C(=O)Nc4ccccc4F)c(N)c3cc2C1 (centres undefined),25%

row,SMILES,growth
1,COc1ccc(/C(=N\O)c2cc(C)c(OC)c(C)c2)cc1O,44.4%
2,CC(=O)CC(C)(C)c1ccc(Cl)cc1,90.4%
3,O=[N+]([O-])c1cccc(N=Nc2ccc(O)cc2O)c1,69.6%
4,COc1cc(/C=C/C(=O)N2CCN(C(=O)/C=C/c3ccccc3)CC2)cc(OC)c1OC,107%
5,CCOC(=O)C(C)C(C)(O)c1ccccc1 (centres undefined),96.3%
6,CC(=O)N1N=C(C2C(=O)N(C)C(=O)N(C)C2=O)CC1c1ccccc1C(=O)O (centres undefined),114%
7,COc1cc(/C=C/c2nc(Nc3ccc(S(=O)(=O)Nc4cc(C)on4)cc3)c3ccccc3n2)ccc1O,-7.09% (active)
8,CCn1cc(C(=O)O)c(=O)c2cc(F)c(N3CCN(S(=O)(=O)c4cccc5ccccc45)CC3)cc21,4.79% (active)
9,O=C1Nc2cc(Cl)ccc2/C1=C\c1ccc(OCc2ccc(Br)cc2F)cc1,-37.8% (active)
10,O=C1/C(=C\c2cn(CC(O)CN3CCCCC3)c3ccccc23)c2ccccc2N1c1c(Cl)cccc1Cl (centres undefined),-93.3% (active)
11,Cc1ccc2c(=O)cc(C(=O)Nc3sc4c(c3C(=O)NCc3cccnc3)CCCC4)oc2c1C,109%
12,Clc1ccc2c(NCCCNC3CCCCC3)ccnc2c1,85.3%
13,C=CC(=O)Nc1cc2c(Nc3ccc(F)c(Cl)c3)ncnc2cc1OCCCN1CCOCC1,-31.5% (active)
14,Cc1c(C(=O)NC(Cc2ccccc2)C(O)C(=O)NCc2ccc(F)cc2)[nH]c2ccccc2c1=O (centres undefined),99.4%
15,CC/C=C\C[C@H](O)C/C=C1/C(=O)C=C[C@@H]1C/C=C\CCCC(N)=O,-33.1% (active)
16,CN(C)CCOc1ccccc1NC1=C(Cl)C(=O)C(Nc2ccccc2OCCN(C)C)=C(Cl)C1=O,-53.6% (active)
17,Cc1cc(N2CCOCC2)nc(N2CCOCC2)n1,94.6%
18,O=C(NNc1nc2cc(F)ccc2n2cncc12)c1cnccn1,31.7%
19,Cn1cc(C(=O)c2nc(-c3cn(C)c4ccc(F)cc34)no2)c2cc(F)ccc21,94.1%
20,CC1CCC2C(C)(C)C3CC12CC1OC13C (centres undefined),99.8%
21,Cc1cc(-c2ccccc2)on1,109%

row,SMILES,growth
1,Cc1cccc(C)c1NCc1nnc(-c2ccco2)o1,100%
2,Cc1ccc2c(n1)C(=O)C(Cl)=C(Nc1ccc(C#N)cc1)C2=O,51.4%
3,COc1ccc(C(=O)c2c(N)nc3n2CCCC3)cc1OC,97.7%
4,O=c1ccn2nc3ccccc3c2[nH]1,95.5%
5,COc1ccc2nc3cc(Cl)ccc3c(N3CCN(c4nccc(Nc5ccccc5)n4)CC3)c2c1,37.9%
6,CCOC(=O)C1=C(C)N2C(=NC3=C(CCCC/C3=C\c3ccccc3)C2c2ccccc2)S1 (centres undefined),103%
7,Cn1c(C(=O)c2cccc3ccccc23)nc2ccccc21,-1.13% (active)
8,CC1(C)N=C(N)N=C(N)N1c1cccc(/C=C/C=C/c2cccc([N+](=O)[O-])c2)c1,16.2%
9,COc1cc(-c2nc(-c3nnc(-c4ccccc4Cl)o3)c3ccccn23)cc(OC)c1OC,88.5%
10,O=C1NCC(c2cc3ccccc3[nH]c2=O)Nc2ccccc21 (centres undefined),97.5%
11,Cc1cc(C)c(S(=O)(=O)N2CCN(c3cc4c(cc3F)c(=O)c(C(=O)O)cn4C3CC3)CC2)c(C)c1,65.1%
12,O=S(=O)(Oc1ccc(-c2cn3ccoc3n2)cc1)c1cccc(C(F)(F)F)c1,86.9%
13,CC(C)C[C@@H]1N[C@@]2(C(=O)Nc3ccccc32)[C@@H](c2ccc(F)cc2)[C@@H]1C(=O)c1ccc(O)cc1,102%
14,C#CCC1(c2ccc(F)c(F)c2)NS(=O)(=O)c2ccccc21 (centres undefined),95.2%
15,O=C1c2ccccc2C(=O)N1c1ccccc1,108%
16,O=C1Nc2ccccc2/C1=C/c1ccc(COCC2CO2)n1-c1ccc(O)cc1 (centres undefined),95.9%
17,CCN(CC)CCSCCN(CC)CC,93.4%
18,O=C(O)CCCCNC(=O)c1ccccc1,97.7%
19,COc1ccc(-c2n/c(=C\c3c(O)[nH]c4ccccc34)cc3c2=Nc2ccccc2-3)cc1,-48% (active)
20,Cc1cc2cc3cc(C)c(N)cc3[n+](C)c2cc1N,-28.8% (active)
21,COc1cc(N2C(=O)c3nccnc3C2=O)cc(OC)c1OC,115%

row,SMILES,growth
1,C#COc1cccc(Nc2ncnc3cc(NC(=O)[C@H](C)Cl)ccc23)c1,-11.4% [6.25 µM] (active)
2,COc1ccc(Oc2nc(Nc3ccc(N4CCOCC4)cc3)ncc2NC(=O)Nc2cc(OC)cc(OC)c2)cc1,25.3%
3,COc1ncc(-c2ccc3nccc(C#CCN4CCN(S(C)(=O)=O)CC4)c3c2)cc1NS(=O)(=O)c1ccc(F)cc1F,-67% (active)
4,CCC(CC(C)C)Nc1ccc(NC(CC)CC(C)C)cc1 (centres undefined),71.3%
5,CCCCCC(=O)OCc1ccccc1,97.3%
6,COC(=O)Nc1ccc(-c2nc(-c3cccc(O)c3)c(-c3ccnc(Br)c3)[nH]2)cc1,25.6%
7,COC(=O)[C@H](Cc1cn(C)cn1)NC(=O)[C@H](C)NC(=O)Nc1cc(C(F)(F)F)cc(C(F)(F)F)c1,-82.8% [100 µM] (active)
8,Cc1[nH]c2ccccc2c1C1=CC(=O)C=CC1=O,72%
9,COc1ccc(Nc2ncnc3c2sc2nc(C)cc(C)c23)cc1,95.1%
10,CCCCn1cnc2c(Sc3c([N+](=O)[O-])ncn3C)nc(N)nc21,96.9%
11,O=C(CC(CC(=O)c1ccccc1)c1ccccn1)c1ccccc1,102%
12,O=C(O)CCCN1C(=O)/C(=C/c2cn(-c3ccccc3)nc2-c2ccc([N+](=O)[O-])cc2)SC1=S,73.5%
13,N#Cc1ccc(N2Cc3ccccc3OC3=C2C(=O)c2c(O)ccc(O)c2C3=O)cc1,-18.8% (active)
14,CC(C)CCC[C@@H](C)[C@H]1CC[C@H]2[C@@H]3CC[C@H]4C/C(=N/O)CC[C@]4(C)[C@H]3CC[C@]12C,99%
15,Cc1ccc(S(=O)(=O)OC[C@]23CCC(C)(C)C[C@H]2C2=CC[C@@H]4[C@@]5(C)CCCNC(C)(C)[C@@H]5CC[C@@]4(C)[C@]2(C)CC3)cc1,-35.1% (active)
16,C=C(C)[C@@H]1CC[C@]2(C(=O)NC3CCCCC3)CC[C@]3(C)[C@H](CC[C@@H]4[C@@]5(C)CCCNC(C)(C)[C@@H]5CC[C@]43C)[C@@H]12,-85.4% (active)
17,O=C(CI)NCCNc1cccc2c(S(=O)(=O)O)cccc12,100%
18,Fc1ccc(-c2cc3nc(C(Cl)Cl)nc(-c4ccc(Cl)cc4)n3n2)cc1,-76.3% (active)
19,COc1ccc(-c2c(N)noc2-c2cc(OC)c3c(c2)OCCO3)cc1,-1.87% (active)
20,COc1ccc(Cn2cc(C(=O)Nc3cccnc3Nc3ccccc3)nn2)cc1,92.9%
21,C#C[C@]1(O)CC[C@H]2[C@@H]3CC=C4c5sc(Nc6cccc(F)c6)nc5CC[C@]4(C)[C@H]3CC[C@@]21C,3.86% (active)
